# Activity calls are given as the source filed them. The calls were made as follows: active = hit-call score of the fitted dose curve at least 0.9, where 1 is the maximum; inactive = score below 0.9.
# Assay: ATG_TCF_b_cat_CIS: Attagene CIS-FACTORIAL HepG2 Assay for human T-Cell-Factor with beta-catenin (TCF/b-cat) (AID 2282965)
# Settings: HepG2 TCF/beta-catenin cis-reporter transcription, actives raise or lower the signal
# Procedure: ATG_CIS is a cell-based, multiplexed-readout assay that uses HepG2, a human liver cell line, with measurements taken at 24 hours after chemical dosing in a 24-well plate.ATG_TCF_b_cat_CIS is one of 52 assay component(s) measured or calculated from the ATG_CIS assay. It is designed to make measurements of mRNA induction, a form of inducible reporter, as detected with fluorescence intensity signals by Reverse transcription polymerase chain reaction (RT-PCR) and Capillary electrophoresis technology.Data from the assay component ATG_TCF_b_cat_CIS was analyzed into 1 assay endpoint. This assay endpoint, ATG_TCF_b_cat_CIS, was analyzed with bidirectional fitting relative to DMSO as the negative control and baseline of activity. Using a type of inducible reporter, measures of mRNA for gain or loss-of-signal activity can be used to understand the reporter gene at the transcription factor-level as they relate to the gene TCF7 and TCF7L2 and LEF1 and TCF7L1. Furthermore, this assay endpoint can be referred to as a primary readout, because this assay has produced multiple assay endpoints where this one serves a reporter gene function. To generalize the intended target to other relatable targets, this assay endpoint is annotated to the dna binding intended target family, where the subfamily is HMG box protein.
# Human liver HepG2 cells are transiently transfected with multiple reporter transcription units (MRTUs) in 6-well plates using FuGene 6 reagent (Roche; 3 ml FuGene/1 mg DNA). The MRTU constructs are regulated by a cis-regulating element (promoter). […] A major difference between the CIS and TRANS system is that in CIS activities of endogenous TFs are measured, whereas the TRANS assay evaluates changes in activities of exogenous, chimeric NR-Gal4 proteins. […] At the end of 24 hour incubation, total RNA was isolated using TriZol reagent (Invitrogen). The isolated RNA is then reverse-transcribed using oligo(dT) primer and Mo-MLV reverse transcriptase (Invitrogen) with DNAse I (Ambion) treatment for 30 min. The one-tenth of the produced cDNA was amplified by PCR using Taq DNA polymerase (Invitrogen) and two reporter sequence-specific primers. The PCR products were fluorescently labeled by primer extension with 6-arboxyfluorescein (6-FAM) 5'-labeled reporter sequence-specific primer (2 min at 95 C, 20 s at 68 C and 10 min at 72 C) and these products were digested with 5U of HpaI (New England Biolabs) for 2h at 37 C. The fragments were purified using Qiaquick PCR columns (Qiagen), analyzed on an ABI 3130xL genetic analyzer (Applied Biosystems) with peak positions identified by using a set of X-rhodamine (ROX)-labeled MapMarker1000 molecular weight standards (BioVentures). The raw capillary electrophoresis data was processed using Attagraph software (Attagene).
SMILES,outcome,AC50
CCCCCCO,inactive,–
CCC1(C)C(=O)N(Cl)C(=O)N1Cl (stereo not given),–,52.2 µM (active)
Cc1ccc(S(=O)(=O)N=C=O)cc1,inactive,–
Cc1ccc([N+](=O)[O-])cc1N,inactive,–
CC1=C(O)C(=O)C(C)O1 (stereo not given),inactive,–
Cc1c(C(=O)c2c[nH]n(C)c2=O)ccc(S(C)(=O)=O)c1C1=NOCC1,inactive,–
N#Cc1ccc(C(c2ccc(C#N)cc2)n2cncn2)cc1,inactive,–
CCCCOC(=O)CCC(C)=O,inactive,–
C=C(C)OC(C)=O,inactive,–
Oc1ccccc1Cc1ccccc1O,–,37.9 µM (active)
COC(OC)(C(=O)c1ccccc1)c1ccccc1,inactive,–
Nc1nc(N)nc(-c2ccccc2)n1,inactive,–
CCCSSCCC,inactive,–
COCC(=O)O,inactive,–
CC(=O)c1ccc(S(=O)(=O)NC(=O)NC2CCCCC2)cc1,inactive,–
CC(C)(CO)C(O)C(=O)NCCCO (stereo not given),inactive,–
CN1CCN(C)CC1,inactive,–
CCOC(=O)[C@H](O)[C@@H](O)C(=O)OCC,inactive,–
CC1(C)CCC[C@]2(C)[C@H]3CC(=O)O[C@]3(C)CC[C@@H]12,inactive,–
CCCCOCCOCCOC(C)=O,inactive,–

SMILES,outcome,AC50
C=C(C)C(=O)OCCOC(=O)C(=C)C,inactive,–
O=C(O)C1CCC(C(=O)O)CC1 (stereo not given),inactive,–
CC1(C)CC(O)CC(C)(C)N1[O],inactive,–
CC(=O)/C=C/C1C(C)=CCCC1(C)C (stereo not given),inactive,–
CC(C)(c1ccccc1)c1ccc(Nc2ccc(C(C)(C)c3ccccc3)cc2)cc1,inactive,–
CCC[Si](OC)(OC)OC,inactive,–
c1ccc(-c2nc3ccccc3[nH]2)cc1,inactive,–
CCCCNC(=S)NCCCC,inactive,–
COc1ccc(-c2coc3cc(O)cc(O)c3c2=O)cc1,inactive,–
C[Si](C)(C)N[Si](C)(C)C,inactive,–
CCCCNS(=O)(=O)c1ccccc1,inactive,–
CCCCCCCOC(=O)c1ccc(O)cc1,inactive,–
CCOc1ccc(NC(N)=O)cc1,inactive,–
CCCCCCOC(=O)CCCCC(=O)OCCCCCC,inactive,–
CC(C)c1ccc2ncccc2c1,inactive,–
CC(C)(O)Cc1ccccc1,inactive,–
CCCCC(CC)COS(=O)(=O)O (stereo not given),inactive,–
CCOB(OCC)OCC,inactive,–
Cc1c[nH]c(=O)[nH]c1=O,inactive,–
CCCCC1C(=O)N(c2ccccc2)N(c2ccccc2)C1=O,inactive,–

# Reference: PubChem BioAssay (EPA / NIEHS)
